From PubChem BioAssay
Where “and” joins values, the source holds several entries; their conditions need not be identical. Equal entries are not always repeated. Calls of active or inactive are those of the source. The rule behind the calls is not given here.

Assay: Brca1-Bard1 BiLC signal decrease – luminescence, single concentration, counter-screen for Mdm2/MdmX interaction inhibitor project, confirmation (AID 504668)
Conditions: Brca1/Bard1 bimolecular luciferase complementation counterscreen, at 8 µM, stronger effect = higher value

With Brc1cc(Br)c2ncnc(N3CCCCC3)c2c1 as the molecule, how does the inhibition read?
Its inhibition is 27.7% (active).

Which inhibition does the source give for O=[N+]([O-])c1cc(-c2nc(-c3ccncc3)no2)ccc1Cl here?
The inhibition was 23.3% (active).

Which inhibition does the source give for O=C(Nc1nc(-c2ccccn2)cs1)c1ccccc1-n1cnnn1 here?
Its inhibition is 29.6% (active).

Which inhibition does the source give for CCOC(=O)C(CC)(CC)C(=O)/C=C/c1cccc(Br)c1 here?
The inhibition was 29.2% (active).

For CCC(C)NCC(=O)Nc1ccc(-c2nc3cc(NC(=O)CNC(C)CC)ccc3o2)cc1 (stereo not given), which inhibition is on record?
The inhibition was 35.6% (active).

With COc1ccc([C@@H]2[C@@H]3C(=O)N(C(C)(C)C)C(=O)[C@@H]3[C@]3(Cc4ccc(Cl)cc4)C(=O)N(c4ccc(Br)cc4)C(=O)N23)cc1 as the molecule, how does the inhibition read?
The inhibition was 26.6% (active).

With COc1ccccc1[C@@]1(C)ON(c2ccccc2C(F)(F)F)C1=O as the molecule, how does the inhibition read?
The inhibition was 31.6% (active).

With Cc1ccc(S(=O)(=O)c2nc(S(=O)(=O)c3ccccc3)sc2N2CCN(C)CC2)cc1 as the molecule, how does the inhibition read?
Its inhibition is 23.7% (active).

With CC(=O)NC(c1cccs1)c1cc(F)c2cccnc2c1O (stereo not given) as the molecule, how does the inhibition read?
The inhibition was 30.4% (active).

For CC(=O)NC(c1cc(Cl)c2cccnc2c1O)C1CC1 (stereo not given), which inhibition is on record?
The inhibition was 33.4% (active).

Which inhibition does the source give for Cc1ccc(S(=O)(=O)c2c(C)nn(C(C)(C)C)c2OC(=O)c2ccc(Br)o2)cc1 here?
The inhibition was 29.3% (active).

Which inhibition does the source give for COc1cc([N+](=O)[O-])cc(/C=N/NC(=O)c2ccc(NC(=O)c3ccc(C)cc3)cc2)c1O here?
Its inhibition is 33.2% (active).

Which inhibition does the source give for Cc1ccc(-n2nc(C)c(NC(=O)CCl)c2C)cc1C here?
Its inhibition is 34% (active).

For Cc1ccc(C)c(NC(=S)NC(NC(=O)/C=C/c2ccccc2)C(Cl)(Cl)Cl)c1 (stereo not given), which inhibition is on record?
The inhibition was 31.4% (active).

Which inhibition does the source give for C1CCC(C(CC2CCCCN2)C2CCCCC2)CC1 (stereo not given) here?
Its inhibition is 35.2% (active) and 23.8% (active).

For O=C(NCc1cccnc1)c1c(O)c2cccc3c2n(c1=O)CCC3, which inhibition is on record?
The inhibition was 31.4% (active).

With CCOc1ccc(CNC(=O)c2cc3oc4ccccc4c3n2C)cc1 as the molecule, how does the inhibition read?
Its inhibition is 25.6% (active).

Which inhibition does the source give for C[C@@]12C(=O)Nc3ccccc3C(=O)N1[C@H]1c3cc(Br)ccc3OC[C@@H]1[C@@H]2c1ccccc1 here?
The inhibition was 30.8% (active).

With CC(=O)OC[C@H]1O[C@@H](n2ncc(=O)[nH]c2=O)[C@H](OC(C)=O)[C@@H]1OC(C)=O as the molecule, how does the inhibition read?
Its inhibition is 31.6% (active).

Which inhibition does the source give for NC(N)=N/N=C/c1ccc(OCc2ccccc2Cl)cc1 here?
Its inhibition is 32.5% (active).

Which inhibition does the source give for O=C(N/N=C/c1cc(Br)ccc1O)c1ccccc1Cl here?
The inhibition was 35.3% (active).

For O=C(CCl)Nc1cccc(S(=O)(=O)NC2=NCCCCC2)c1, which inhibition is on record?
Its inhibition is 35.8% (active).

Which inhibition does the source give for O=S(=O)(c1ccc(Cl)cc1)N1CCN(Cc2ccc(O)c3ncccc23)CC1 here?
The inhibition was 25% (active).

For CC(NC(=O)/C(C#N)=C/c1ccc(Cl)c([N+](=O)[O-])c1)c1ccccc1 (stereo not given), which inhibition is on record?
Its inhibition is 29% (active).

With Cc1ccc(C(c2cc(Cl)c3cccnc3c2O)N2CCN(C)CC2)cc1 (stereo not given) as the molecule, how does the inhibition read?
Its inhibition is 32.5% (active).

Which inhibition does the source give for CC1=NNC(=O)/C1=C\c1cn(-c2ccccc2)nc1-c1cccs1 here?
Its inhibition is 25.7% (active).

For C(=N\Nc1nc(-c2ccccn2)nc2ccccc12)/c1ccccc1, which inhibition is on record?
Its inhibition is 26.1% (active).

Which inhibition does the source give for FC(F)(F)c1cnc(NNC(=S)Nc2ccc(Cl)cc2)c(Cl)c1 here?
The inhibition was 23.3% (active).

With COc1cc(C(=O)N/N=C(\Cc2ncc[nH]2)c2ccccc2)cc(OC)c1OC as the molecule, how does the inhibition read?
Its inhibition is 23.7% (active).

With Cc1ccc(CSC(Nc2ccc(F)cc2)=C(C#N)C#N)cc1 as the molecule, how does the inhibition read?
The inhibition was 24.3% (active).

With Oc1c(Cl)cc(Cl)c(Cl)c1Cc1c(O)c(Cl)cc(Cl)c1Cl as the molecule, how does the inhibition read?
The inhibition was 26.8% (active).

Which inhibition does the source give for COc1ccc([N+](=O)[O-])cc1NC(=S)NC(NC(=O)C(c1ccccc1)c1ccccc1)C(Cl)(Cl)Cl (stereo not given) here?
Its inhibition is 29.2% (active).

With CCCN(CCC)c1nc(-c2ccccn2)nc2ccccc12 as the molecule, how does the inhibition read?
The inhibition was 24.6% (active).

For CCOC(=O)COc1ccc(/C=C/[N+](=O)[O-])c(OCC(=O)OCC)c1, which inhibition is on record?
Its inhibition is 23.7% (active).

With CCCCSc1nc(C)cc(SCC(=O)N/N=C/c2cccc(OC)c2O)n1 as the molecule, how does the inhibition read?
The inhibition was 34.4% (active).

For Cc1ccc(C(=O)N/N=C/c2c(O)ccc3ccccc23)cn1, which inhibition is on record?
Its inhibition is 26.6% (active).

Which inhibition does the source give for O=C(N/N=C(\Cc1ncc[nH]1)c1ccccc1)c1ccncc1 here?
The inhibition was 30.3% (active).

Which inhibition does the source give for COc1ccc(CCNC(=O)c2cc3c(=O)n4ccccc4nc3n(Cc3ccco3)c2=N)cc1OC here?
Its inhibition is 26.2% (active).

Which inhibition does the source give for Cc1ccccc1-c1nc(CN2CCC(C(=O)NCCCN3CC(C)CC(C)C3)CC2)c(C)o1 (stereo not given) here?
Its inhibition is 25.7% (active).

Which inhibition does the source give for O=C(Nc1nc(-c2ccccn2)cs1)c1cccc(S(=O)(=O)N2CCOCC2)c1 here?
Its inhibition is 33.4% (active).
